Screens as filed in PubChem BioAssay.
HT1080NT lethal – kills 2HG-producing HT-1080-NT fibrosarcoma cells; HT-1080-NT fibrosarcoma viability, CellTiter-Glo ATP luminescence, 48 h; Potency, µM (top dose mostly 46.1 µM), inactives show top-dose activity, negative = less viability, most hits filed as cytotoxic; 360,000 tested, 1.6% active;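 further: NT is the 2HG producing partner of a matched IDH1 knockdown line; 0% = DMSO-treated cells and -100% = media-only wells without cells; nearly all actives have a fitted effect of over 55% in size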
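Toxicity toward the 2HG-producing NT line was scored as %Activity, normalised to DMSO and no-cell wells, from CellTiter-Glo luminescence after 48 hours' treatment.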
KB-3-1 cytotox – KB-3-1 parental cell cytotoxicity; KB-3-1 viability, CellTiter-Glo ATP luminescence, 72 h; Potency, µM (titrated, usually from 46.1 µM), actives largely listed as cytotoxic; 400,000 tested, 1.4% active; AID 1347075; further: on the % scale 0 is the no-effect control and ±100 the full control effect; nearly all actives have a fitted effect of over 60% in size
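Screening of KB-3-1 cells (DMEM, 10% FBS, phenol-red free) ran from lowest to highest compound concentration; after 72 h at 37 °C viability was read luminescently and curves fitted.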
ATXN2 expr inh – ATXN2 expression inhibition; 360,000 tested, 0.72% active; AID 1745845; Potency, µM (top dose mostly 57 µM), for the others: at the top dose activity change, negative = inhibition, hits mostly inhibitors; HEK-293 ATXN2-luciferase reporter, luminescence, 24 h; further: on the % scale 0 is the no-effect control and ±100 the full control effect; nearly all actives have a fitted effect of over 55% in size
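ATXN2-luciferase reporter cells (luciferase flanked by upstream and downstream ATXN2 gene portions) were treated 24 h at 37 °C with compounds at up to 57 uM. SteadyGlo luminescence gave expression; GF-AFC fluorescence gave viability.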
HT1080 IDH1KD tx – kills HT-1080 cells with IDH1 knockdown; HT-1080 IDH1 knockdown viability, ATP luminescence, 48 h; Potency, µM (highest dose often 46.1 µM), without a hit: top-dose activity, negative = toxicity, usual class: cytotoxic; 360,000 tested, 2% active; AID 686971;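 further: 0% = DMSO wells and -100% = cell-free medium wells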
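Using the IDH1-knockdown HT-1080 line run in the same batch and compound series as the NT line, viability after 48 h at 37 °C was determined by CellTiter-Glo luminescence and expressed as % activity.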
ATXN viability – viability counter-screen for ATXN expression inhibitors. S2 cells (HEK-293 line with an ATXN2-luciferase reporter) viability, CellTiter-Fluor protease fluorescence, 24 h. Potency, µM (top dose mostly 56.7 µM), actives largely listed as cytotoxic. 400,000 tested, 0.49% active; further: nearly all actives have a fitted effect of over 40% in size
KB-V1 MDR tox – kills drug-selected multidrug resistant KB-V1 cells; KB-V1 MDR cells viability, CellTiter-Glo, 72 h; Potency, µM (highest dose often 46.1 µM), actives largely listed as cytotoxic; 400,000 tested, 3.4% active; AID 1347076; further: on the % scale 0 is the no-effect control and ±100 the full control effect; nearly all actives have a fitted effect of over 60% in size
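KB-V1, DMEM (no phenol red) + 10% FBS; cpd pin-transferred, titration series; 72 h, 37 degrees C; CellTiter-Glo, luminescence. Data normalized, curve-fit.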
Numbers without * were called inactive; i = inactive; u = inconclusive; x = no result given. Only some compounds are listed: those with a hit (about 6.2% of all), similar ones and a draw of the others. The call rests on the fitted dose curve; in most records, active means well fitted curve in the direction sought with a large enough effect; inconclusive means small, poorly fitted or top-dose-only effect, or another doubt; inactive means no such curve, though single readings can be large; an effect the other way counts as inactive or inconclusive. Potency means the concentration at half of the fitted maximal effect.

SMILES	HT1080NT lethal	KB-3-1 cytotox	ATXN2 expr inh	HT1080 IDH1KD tx	ATXN viability	KB-V1 MDR tox
Cc1ccc(-n2nc3c(N4CCC(C(=O)NC5CCC(C)CC5)CC4)nnc(C)c3c2C)cc1 (stereo not given)	x	i	-16%	x	i	i
CCN1CCN(Cc2ccc(NC(=O)c3ccc(C)c(NC(=O)c4nccn4C)c3)cc2C(F)(F)F)CC1	5%	i	-8%	2%	i	i
Cc1cc(C)n(CCC(=O)N/N=C/c2ccc(O)cc2O)n1	-25%	i	u	u	i	i
COc1ccc(C)cc1NC(=O)C(Sc1nnc2ccccn12)c1ccccc1 (stereo not given)	-3%	i	8%	-6%	i	3.3µM*
COc1ccc(-c2coc3c(C(=O)NCCN(C)C)cccc23)c(C)c1	26µM*	u	-13%	16µM*	i	i
COc1cc(/C=C(\C#N)c2nc3ccccc3[nH]2)ccc1Oc1ccc([N+](=O)[O-])cn1	u	i	-24%	u	u	i
N#C/C(=C\c1ccc(Cl)cc1)C(=O)NCC1CCCO1 (stereo not given)	x	i	9%	x	i	i
COc1cccc(NC(=O)CCc2nc(-c3cccs3)no2)c1	7.3µM*	i	-16%	u	i	i
O=[N+]([O-])c1cccc(NC(=S)Nc2nc(-c3ccccc3Cl)cs2)c1	u	u	-36%	18µM*	u	i
Cc1ccc2[nH]c(=O)c(-c3nc4ccccn4c3NCc3ccco3)cc2c1	u	i	24%	u	i	8.2µM*
CC(C)Cc1nc2oc3c(=O)[nH]cnc3c2c2c1CCC2	-4%	i	-6%	-4%	i	i
CCCCCCCCCCCCCCCC[n+]1cccc2ccccc21	6.5µM*	u	u	8.2µM*	18µM*	23µM*
Cc1ccccc1OCC(=O)NNC(=S)NC(=O)c1ccccc1[N+](=O)[O-]	-18%	u	-17%	u	i	u
COc1ccccc1NC(=O)CN(C)S(=O)(=O)c1cc(C)ccc1OC	3%	i	-13%	-2%	i	21µM*
CC(=O)C(=Cc1cccc(C#N)c1)C(=O)c1ccccc1	u	u	u	u	i	u
CC(=O)c1ccc(NC(=O)Nc2ncn(Cc3cccc(C)c3)n2)cc1	-2%	i	8%	16%	i	16µM*
COc1ccc(/C(C)=C/C(=O)O)c(OC)c1	x	x	11%	x	i	x
O=C(CN1C2CCCC1CC(NC(=O)c1ccccc1)C2)Nc1nccs1 (stereo not given)	11%	i	-5%	0%	i	2.3µM*
O=C(N1CCOCC1)N1CCN(c2nc(-c3ccccc3)cs2)CC1	4%	i	25%	5%	u	21µM*
O=C(COc1ccc(Cl)cc1Cl)N1CCCCCC1	0%	i	22%	-5%	i	21µM*
COc1ccc(-c2c3c(=O)n(C)c(=O)n(C)c3c3c(-c4ccccc4)nc4ccccc4n23)cc1	x	i	4%	x	i	i
COc1ccc(CCN2C(=O)c3cccnc3C2=O)cc1OC	9%	i	-6%	11%	i	i
CC(Nc1ncnc2sccc12)c1ccccc1 (stereo not given)	10µM*	u	-19%	-23%	u	i
CC(=O)N1CCc2c(sc3c2c(=O)n(Cc2ccccc2)c(=O)n3CC(=O)Nc2ccc(C)c(F)c2)C1	x	i	-24%	x	u	i
Cc1cccc(NC(=O)CSc2nnc3scc(-c4ccccc4)n23)c1	x	i	-38%	x	i	i
O=C(NC(c1ccco1)c1cc(Cl)c2cccnc2c1O)c1ccc(Cl)cc1 (stereo not given)	x	i	x	x	x	i
CC(=O)OCCCNc1cc(Sc2nc3ccccc3s2)c2nonc2c1[N+](=O)[O-]	-4%	i	16µM*	1%	x	i
